# Reference: PubChem BioAssay (Tox21)
# Where “and” joins values, the source holds several entries; their conditions need not be identical. Equal entries are not always repeated. Results filed as inconclusive are left out. Entries that show only a call come without a potency. Some structures have more than one record in an assay (separate samples or runs), and their calls can disagree. Calls of active or inactive are those of the source. Unless noted, calls follow the shape of the dose curve; as a rule, active = well fitted curve in the direction sought with a large enough effect in the repeat runs; inconclusive = weak or mixed curves; inactive = no such curve, though single readings can be large; an effect the other way counts as inactive or inconclusive.
# Key:
# [1] = qHTS assay to identify small molecule antagonists of the progesterone receptor (PR) signaling pathway - cell viability counter screen (AID 1346798); settings: PR-UAS-bla HEK293T viability, CellTiter-Glo luminescence, 16 h; series mostly up to 92.4 µM; also: nearly all actives have a fitted effect of over 50% in size; also: potency is read from the fitted curve at half-maximal effect
# Method in brief: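 Cytotoxicity read as CellTiter-Glo luminescence (30 min, room temperature) in the same wells as the beta-lactamase readout. HEK293T PR-UAS-bla cells in charcoal-stripped 2% FBS received compound and R5020, then 16 h at 37C, 5% CO2.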
# [2] = qHTS assay to identify small molecule antagonists of the TGF-beta/Smad signaling pathway - cell viability counter screen (AID 1346824); settings: SBE-bla HEK293T viability, CellTiter-Glo luminescence; series mostly up to 76.8 µM; also: nearly all actives have a fitted effect of over 50% in size
# Method in brief: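 Cytotoxicity counter-screen run in the same wells as the beta-lactamase Smad reporter read: CellTiter-Glo luminescence after 30 min at room temperature. HEK 293T SBE-bla cells had 5 hr compound exposure at 37 C with TGF-beta1 (0.25 ng/mL stock).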
# [3] = qHTS assay to identify small molecule agonists of the TGF-beta/Smad signaling pathway - cell viability counter screen (AID 1346829); settings: SBE-bla HEK293T viability, CellTiter-Glo luminescence, 5 h; series mostly up to 76.8 µM; also: top concentration of the series differs between compounds; nearly all actives have a fitted effect of over 45% in size
# Method in brief: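 Here the cytotoxicity of library compounds is measured in SBE-bla HEK 293T cells treated for 5 hr, using CellTiter-Glo added to wells already read for the beta-lactamase reporter.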
# [4] = qHTS assay to identify small molecule agonists of the TGF-beta/Smad signaling pathway (AID 1346859; active = well fitted activation curve with a large enough effect in the signal ratio in the repeat runs, not every such curve was filed as active; the % refers to the signal ratio); settings: SBE-bla HEK293T, TGF-beta/Smad beta-lactamase reporter, 5 h; series mostly up to 76.8 µM
# Method in brief: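 Fluorescence (ex 405 nm; em 460 and 530 nm) was read 2 h after LiveBLAzer FRET substrate at RT. The preceding compound treatment of overnight-plated SBE-bla HEK293T cells lasted 5 h at 37 C.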
# [5] = biological target: Thyrotropin-releasing hormone receptor (Homo sapiens) (UniProt P34981); assay: qHTS assay to identify small molecule antagonists of the thyrotropin-releasing hormone receptor (TRHR) signaling pathway (AID 1346877; active = well fitted inhibition curve with a large enough effect in the repeat runs, not every such curve was filed as active); settings: TRHR-HEK293, TRH-induced calcium fluorescence, antagonist mode; series mostly up to 51.3 µM
# Thyrotropin-releasing hormone receptor (Homo sapiens), sequence (P34981 whole entry, looked up): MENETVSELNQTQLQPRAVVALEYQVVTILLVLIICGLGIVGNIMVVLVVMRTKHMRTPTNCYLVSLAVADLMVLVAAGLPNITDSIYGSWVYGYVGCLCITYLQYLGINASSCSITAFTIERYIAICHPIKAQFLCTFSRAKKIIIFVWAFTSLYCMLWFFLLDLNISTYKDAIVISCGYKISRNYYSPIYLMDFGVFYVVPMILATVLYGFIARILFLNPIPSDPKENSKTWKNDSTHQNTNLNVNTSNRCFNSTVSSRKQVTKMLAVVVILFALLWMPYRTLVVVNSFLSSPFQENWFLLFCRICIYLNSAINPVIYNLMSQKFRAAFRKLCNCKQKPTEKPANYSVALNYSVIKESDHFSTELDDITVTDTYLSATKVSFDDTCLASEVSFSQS
# Method in brief: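 Calcium signal in dye-loaded TRHR/HEK293 cells; compounds added 5 min before TRH (1 nM final); fluorescence monitored 3 min at 1 s steps.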
# [6] = biological target: Thyrotropin-releasing hormone receptor (Homo sapiens) (UniProt P34981); assay: qHTS assay to identify small molecule agonists of the thyrotropin-releasing hormone receptor (TRHR) signaling pathway (AID 1346891; calls by dose curve); settings: TRHR-HEK293 calcium fluorescence, agonist mode; series mostly up to 57.6 µM
# Method in brief: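 Agonist-mode intracellular calcium readout: kinetic fluorescence over 3 min at 1 s intervals after compound addition to TRHR-HEK293 cells (18 h seeded, 2 h dye-loaded at 37 C). Fifteen concentrations, triplicates.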
# [7] = Human pregnane X receptor (PXR) small molecule agonists, qHTS cell viability counter screen (AID 1346977); settings: PXR-Luc HepG2 viability, CellTiter-Fluor, 24 h; series mostly up to 92.4 µM; also: nearly all actives have a fitted effect of over 50% in size; also: potency is read from the fitted curve at half-maximal effect
# Method in brief: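 Same-well viability read: CellTiter-Fluor added after 23 hr compound exposure, fluorescence measured 1 hr later. Cells were PXR-Luc HepG2 seeded at 2,000/well in 5% charcoal-stripped FBS medium, rested 5 hr before dosing at 37 C.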
# [8] = Caspase-3/7 induction in HepG2 cells by small molecules, qHTS assay (AID 1346978); settings: HepG2 caspase-3/7 activation, Caspase-Glo luminescence, 17 h; series mostly up to 92.4 µM; also: nearly all actives have a fitted effect of over 15% in size; also: potency is read from the fitted curve at half-maximal effect
# Method in brief: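 Caspase-3/7 induction was measured by Caspase-Glo 3/7 luminescence (30 min, room temperature) after a 17 hr compound exposure of wild-type HepG2 cells seeded at 2,000 per well and pre-incubated 5 hr.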
# [9] = Caspase-3/7 induction in CHO-K1 cells by small molecules, qHTS cell viability counter screen (AID 1346979); settings: CellTiter-Fluor fluorescence, 17 h; series mostly up to 92.4 µM; also: nearly all actives have a fitted effect of over 35% in size; also: potency is read from the fitted curve at half-maximal effect
# Method in brief: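 Cytotoxicity counter screen: CellTiter-Fluor added to compound-treated wild-type CHO-K1 cells at 16 h (37C, 5% CO2), fluorescence measured 1 h later; same wells as caspase-3/7 measurement.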
# [10] = Caspase-3/7 induction in HepG2 cells by small molecules, qHTS cell viability counter screen (AID 1346981); settings: CellTiter-Fluor fluorescence, 17 h; series mostly up to 92.4 µM; also: nearly all actives have a fitted effect of over 30% in size; also: potency is read from the fitted curve at half-maximal effect
# Method in brief: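 After a 5-hr attachment period at 37 C and 5% CO2, wild-type HepG2 cells received compounds in DMSO. Sixteen hours later CellTiter-Fluor was dispensed and the fluorescent signal quantified after a further hour.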
# [11] = biological target: Nuclear receptor subfamily 1 group I member 2 (Homo sapiens) (UniProt O75469); assay: Human pregnane X receptor (PXR) small molecule agonists, qHTS assay (AID 1346982); settings: PXR-Luc HepG2, CYP3A4 luciferase reporter, 24 h; series mostly up to 92.4 µM; also: nearly all actives have a fitted effect of over 35% in size; also: potency is read from the fitted curve at half-maximal effect
# Nuclear receptor subfamily 1 group I member 2 (Homo sapiens), sequence (O75469 whole entry, looked up): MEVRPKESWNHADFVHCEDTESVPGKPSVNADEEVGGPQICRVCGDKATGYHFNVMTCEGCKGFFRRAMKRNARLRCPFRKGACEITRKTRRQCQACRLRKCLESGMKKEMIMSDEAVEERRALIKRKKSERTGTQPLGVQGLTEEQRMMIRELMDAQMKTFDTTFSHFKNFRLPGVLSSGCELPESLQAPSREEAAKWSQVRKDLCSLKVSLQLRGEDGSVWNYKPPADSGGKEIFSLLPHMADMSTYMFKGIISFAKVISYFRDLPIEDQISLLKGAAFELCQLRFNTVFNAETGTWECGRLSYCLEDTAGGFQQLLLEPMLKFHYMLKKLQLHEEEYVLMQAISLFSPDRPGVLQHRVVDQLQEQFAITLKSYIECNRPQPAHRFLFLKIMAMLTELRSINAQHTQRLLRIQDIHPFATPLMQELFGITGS
# Method in brief: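 Tox21 qHTS; PXR-Luc HepG2; compounds pinned from DMSO; 24 hr, 37 C; ONE-Glo luciferase detection, 30 min room temperature.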
# [12] = biological target: Acetylcholinesterase (Homo sapiens) (UniProt P22303); assay: Acetylcholinesterase (AChE) small molecule antagonists: colormetric cell-based qHTS assay (AID 1347395; calls by dose curve; also: nearly all actives have a fitted effect of over 30% in size); settings: SH-SY5Y cells AChE activity, colorimetric (Ellman); series mostly up to 115 µM
# Acetylcholinesterase (Homo sapiens), sequence (P22303 whole entry, looked up): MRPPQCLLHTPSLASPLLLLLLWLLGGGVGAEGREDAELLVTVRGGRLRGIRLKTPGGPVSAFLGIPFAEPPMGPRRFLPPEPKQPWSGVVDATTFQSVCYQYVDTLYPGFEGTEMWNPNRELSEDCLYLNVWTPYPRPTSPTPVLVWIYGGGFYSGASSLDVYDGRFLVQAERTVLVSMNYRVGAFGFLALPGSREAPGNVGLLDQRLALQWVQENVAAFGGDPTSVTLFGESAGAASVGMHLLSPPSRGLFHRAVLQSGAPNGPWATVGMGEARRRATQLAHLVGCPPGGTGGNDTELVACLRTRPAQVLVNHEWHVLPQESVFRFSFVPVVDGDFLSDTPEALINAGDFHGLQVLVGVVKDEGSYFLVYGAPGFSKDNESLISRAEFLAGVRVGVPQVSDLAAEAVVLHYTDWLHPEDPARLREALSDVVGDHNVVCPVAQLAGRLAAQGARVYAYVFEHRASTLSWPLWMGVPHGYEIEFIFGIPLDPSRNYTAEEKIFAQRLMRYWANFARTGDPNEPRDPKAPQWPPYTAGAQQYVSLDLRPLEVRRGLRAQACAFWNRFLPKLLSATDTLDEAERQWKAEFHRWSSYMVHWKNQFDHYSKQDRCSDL
# Method in brief: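 Colorimetric readout: DTNB quantifies thiocholine from acetylthiocholine hydrolysed by endogenous AChE of SH-SY5Y cells (2,000/well, plated overnight). Compound pretreatment 30 min, substrate incubation 90 min, both 37 C.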
# [13] = biological target: Acetylcholinesterase (Homo sapiens) (UniProt P22303); assay: Acetylcholinesterase (AChE) small molecule antagonists: enzyme-based qHTS assay (AID 1347397; calls by dose curve; also: nearly all actives have a fitted effect of over 55% in size); settings: Potency: AChE enzyme activity inhibition; outcome: AChE enzyme activity inhibition; series mostly up to 115 µM
# Method in brief: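 Colorimetric DTNB readout of acetylthiocholine hydrolysis, 10 min at room temperature, after 30 min room-temperature exposure of 50 mU/mL recombinant human enzyme to compound; DMSO vehicle control.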
# [14] = biological target: Acetylcholinesterase (Homo sapiens) (UniProt P22303); assay: Acetylcholinesterase (AChE) small molecule antagonists: fluorescence cell-based qHTS assay (AID 1347398; calls by dose curve; also: nearly all actives have a fitted effect of over 50% in size); settings: SH-SY5Y cells; Potency: AChE activity; outcome: AChE activity; series mostly up to 115 µM
# Method in brief: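 Cellular AChE activity read as thiocholine from acetylthiocholine hydrolysis, detected by Thiolite Green fluorescence at 490/520 nm after 40 min at room temperature. Compounds were pre-incubated 30 min at 37 C on adherent SH-SY5Y cells.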
# [15] = qHTS assay to identify small molecule agonists of the progesterone receptor (PR) signaling pathway - cell viability counter screen (AID 1346799; calls by dose curve; also: nearly all actives have a fitted effect of over 45% in size; also: potency is read from the fitted curve at half-maximal effect); settings: PR-UAS-bla HEK293T viability, CellTiter-Glo luminescence, 16 h; series mostly up to 92.4 µM
# Method in brief: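 Cytotoxicity measured by CellTiter-Glo luminescence (30 min, RT) in the same wells as the PR beta-lactamase agonist read. Those HEK293T cells had 16 h compound treatment at 37 C in 2% charcoal-stripped FBS medium.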
# [16] = Caspase-3/7 induction in CHO-K1 cells by small molecules, qHTS assay (AID 1346980); settings: CHO-K1 caspase-3/7 induction, Caspase-Glo luminescence, 17 h; series mostly up to 92.4 µM; also: nearly all actives have a fitted effect of over 15% in size
# Method in brief: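 Luminescent Caspase-Glo 3/7 read (30min, room temperature) quantified apoptosis induction. Cells were wild-type CHO-K1, treated with compound for 17hr at 37 C and 5% CO2.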
# [17] = biological target: Nuclear receptor subfamily 1 group I member 2 (Rattus norvegicus) (UniProt Q9R1A7); assay: Rat pregnane X receptor (rPXR) activation by small molecules, qHTS assay (AID 1346983); settings: rPXR luciferase reporter cells, One-Glo luminescence, 24 h; stronger effect = higher value; also: nearly all actives have a fitted effect of over 20% in size
# Nuclear receptor subfamily 1 group I member 2 (Rattus norvegicus), sequence (Q9R1A7 whole entry, looked up): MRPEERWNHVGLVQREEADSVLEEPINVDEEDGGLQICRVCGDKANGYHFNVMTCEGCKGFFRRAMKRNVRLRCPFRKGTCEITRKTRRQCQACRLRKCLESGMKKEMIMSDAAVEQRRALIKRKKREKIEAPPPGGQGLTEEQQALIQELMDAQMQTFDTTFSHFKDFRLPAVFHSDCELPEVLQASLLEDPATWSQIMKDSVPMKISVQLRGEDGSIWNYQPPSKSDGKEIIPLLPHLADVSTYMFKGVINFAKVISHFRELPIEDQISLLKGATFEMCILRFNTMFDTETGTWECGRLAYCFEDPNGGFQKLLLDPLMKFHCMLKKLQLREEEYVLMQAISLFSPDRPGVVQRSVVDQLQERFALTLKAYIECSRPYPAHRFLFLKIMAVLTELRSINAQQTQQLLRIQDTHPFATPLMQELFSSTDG
# Method in brief: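 Luminescent readout (One-Glo luciferase, 30 min room temperature) followed 24 hr compound treatment at 37 C of rPXR cells plated 2,000 per well and preincubated 5hr; qHTS format with compounds delivered in DMSO.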
# [18] = biological target: Nuclear receptor subfamily 1 group I member 2 (Homo sapiens) (UniProt O75469); assay: CYP3A4 induction through human pregnane X receptor (PXR) by small molecules, qHTS assay (AID 1346984); settings: DPX-2 HepG2 PXR, CYP3A4-luciferin luminescence, 24 h; series mostly up to 46.1 µM; also: nearly all actives have a fitted effect of over 40% in size
# Method in brief: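 Cells (DPX-2; HepG2 with PXR element plus CYP3A4-promoter luciferase) settled 5hr, then were treated 24hr at 37C. A 3hr, 3uM-final Luciferin-IPA step preceded luminescence measurement with One-Glo.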
# [19] = biological target: Nuclear receptor subfamily 1 group I member 2 (Homo sapiens) (UniProt O75469); assay: Human pregnane X receptor (PXR) activation by small molecules, qHTS assay (AID 1346985); settings: DPX-2 HepG2 CYP3A4-luciferase, 24 h; series mostly up to 38.3 µM; also: nearly all actives have a fitted effect of over 40% in size
# Method in brief: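 DPX-2 cells (HepG2 co-transfected with a PXR response element and a CYP3A4-promoter luciferase construct) were seeded at 2,000 per well, rested 5 hr at 37C, then exposed to DMSO-dissolved compounds for 24 hr. Activation was read as luciferase luminescence.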
SMILES,Potency [1],Potency [2],Potency [3],outcome [4],Potency [5],outcome [6],Potency [7],Potency [8],Potency [9],Potency [10],Potency [11],Potency [12],Potency [13],Potency [14],Potency [15],Potency [16],max activation [17],outcome [18],Potency [19]
SCc1ccccc1,inactive,inactive,inactive,inactive,inactive,inactive,inactive,inactive,inactive,inactive,inactive,inactive,inactive,inactive,–,–,–,–,–
CCCN(CCOc1c(Cl)cc(Cl)cc1Cl)C(=O)n1ccnc1,78.6 µM (active),inactive,inactive,inactive,–,–,50.1 µM (active),inactive,62.4 µM (active),62.4 µM (active),7.86 µM (active) and 3.44 µM (active),inactive,inactive,–,–,–,–,–,–
CCC(C)(C)c1ccc(O)c(C(C)(C)CC)c1,60.4 µM (active) and 30.6 µM (active),inactive,–,inactive,inactive,inactive,30.6 µM (active),21.7 µM (active),48 µM (active) and 27.3 µM (active),inactive,27 µM (active) and inactive,inactive,inactive,inactive,24.3 µM (active),–,–,–,–
C[C@]12CC[C@H]3[C@@H](CCC4=CC(=O)CC[C@@H]43)[C@@H]1CC[C@@H]2OC(=O)CCc1ccccc1,inactive,inactive,inactive,inactive,–,–,inactive,inactive,inactive,inactive,inactive,–,inactive,inactive,–,inactive,–,–,–
CC(=O)OC(c1ccccc1)C(Cl)(Cl)Cl (centres undefined),inactive,–,inactive,inactive,–,–,inactive,inactive,inactive,–,inactive,inactive,inactive,inactive,inactive,inactive,–,–,–
CCCCC1C(=O)NC(=O)N(C2CCCCC2)C1=O (centres undefined),inactive,inactive,inactive,inactive,–,–,inactive,inactive,inactive,inactive,–,inactive,inactive,inactive,–,inactive,–,–,–
O=C(O)C(F)(F)C(F)(F)C(F)(F)C(F)(F)C(F)(F)C(F)(F)C(F)(F)C(F)(F)F,inactive,–,inactive,inactive,–,inactive,inactive,inactive,inactive,inactive,21.7 µM (active),inactive,inactive,inactive,–,inactive,–,–,–
CC(=O)NNc1ccccc1,30.4 µM (active),inactive,inactive,inactive,–,–,inactive,inactive,–,inactive,–,–,–,–,–,inactive,–,–,–
Cc1nnc(-c2ccccc2)c(=O)n1N,–,inactive,inactive,inactive,inactive,inactive,inactive,–,inactive,–,inactive,inactive,inactive,inactive,inactive,inactive,–,–,–
OCCSSCCO,–,inactive,inactive,inactive,inactive,inactive,inactive,inactive,inactive,inactive,–,inactive,inactive,inactive,inactive,–,–,–,–
COc1cc(C[C@@H](C)N)c(OC)cc1Br,–,inactive,inactive,inactive,inactive,inactive,–,–,inactive,inactive,inactive,inactive,inactive,inactive,–,inactive,–,–,–
c1ccc2sc(SNC3CCCCC3)nc2c1,inactive,–,inactive,inactive,inactive,inactive,inactive,inactive,inactive,inactive,–,inactive,inactive,inactive,inactive,inactive,11.8% (inactive),inactive,inactive
CCc1ccccc1N,–,inactive,inactive,inactive,–,–,inactive,inactive,inactive,–,–,inactive,inactive,inactive,inactive,inactive,–,–,–
O=[N+]([O-])O[C@H]1CO[C@H]2[C@@H]1OC[C@H]2O[N+](=O)[O-],–,inactive,inactive,inactive,–,inactive,inactive,inactive,inactive,inactive,inactive,inactive,inactive,inactive,inactive,inactive,-0.141% (inactive),inactive,inactive
CCCN(CCC)c1c([N+](=O)[O-])cc(C(C)C)cc1[N+](=O)[O-],inactive,–,inactive,inactive,–,inactive,inactive,inactive,inactive,inactive,23.8 µM (active),inactive,inactive,inactive,inactive,inactive,–,–,–
COc1cc(CC(C)N)c(OC)cc1Br (centres undefined),–,–,inactive,inactive,–,inactive,–,inactive,inactive,inactive,–,inactive,inactive,inactive,–,inactive,–,–,–
CC(C)(C)N(NC(=O)c1ccc(Cl)cc1)C(=O)c1ccccc1,inactive,–,inactive,inactive,inactive,inactive,–,inactive,12.1 µM (active),12.1 µM (active),–,inactive,inactive,inactive,inactive,inactive,–,–,–
CCCCCl,–,–,inactive,inactive,–,inactive,inactive,–,inactive,inactive,inactive,inactive,inactive,inactive,–,inactive,-0.159% (inactive),inactive,inactive
CN(C1CCCCC1)C1CCCCC1,inactive,–,inactive,inactive,–,inactive,inactive,inactive,inactive,inactive,inactive,inactive,inactive,inactive,inactive,inactive,–,–,–
CC(O)CN1CCN(CC(=O)[O-])CCN(CC(=O)[O-])CCN(CC(=O)[O-])CC1.[Gd+3] (centres undefined),inactive,–,inactive,inactive,inactive,inactive,inactive,inactive,inactive,inactive,inactive,inactive,inactive,inactive,inactive,inactive,–,–,–
